Screening data as filed in PubChem BioAssay.
This excerpt belongs to a sample that is enriched for hits.
ROC1-CUL1 inh: inhibitors of human ROC1-CUL1 ubiquitin ligase activity; E3 ubiquitin-protein ligase RBX1 (Homo sapiens) + Cullin-1 (Homo sapiens), P62877+Q13616; in vitro K48 di-Ub FRET, acceptor:donor ratio, 45 min; inhibition, % at 10 µM; 0.6% of 140,000 active; AID 1347404, 2020; in the data active = inhibition above about 25%
* hit, by the source's call.

For O=C(O)CNS(=O)(=O)c1cccc2ccccc12 the results were ROC1-CUL1 inh 7.
`CC(=O)c1ccc(C(=O)N2CCCC(Nc3ccc4c(c3)OCCO4)C2)s1` (configuration not stated) gave ROC1-CUL1 inh 4.
Cn1cccc1/C=C1\C(=O)NC(=S)N(c2ccccc2F)C1=O was read as ROC1-CUL1 inh 95*.
C#CCOc1ccc(/C=C/c2[nH]c(=O)[nH]c(=O)c2[N+](=O)[O-])cc1OC was read as ROC1-CUL1 inh 3.
Screening CCOC(=O)C1=NN(c2ccccc2)C(=O)/C1=C\c1ccc(F)cc1 returned ROC1-CUL1 inh 6.
`CCOc1cc(CNc2ccc(C)c(Cl)c2)cc(Cl)c1OCc1ccc(Cl)cc1Cl` gave ROC1-CUL1 inh -5.
Screening COc1cc(C2C(C(=O)c3cc4ccccc4o3)C(=O)C(=O)N2c2nc3c(C)cc(C)cc3s2)ccc1OCc1ccccc1 (configuration not stated) returned ROC1-CUL1 inh 4.
Cc1ccc(C)c(OC(=O)c2ccc(Cl)cc2)c1 was read as ROC1-CUL1 inh -2.
`O=C1NC(=S)N(c2ccccc2F)C(=O)C1C=Nc1ccc(N2CCOCC2)c(Br)c1` (configuration not stated) gave ROC1-CUL1 inh -1.
Oc1ccc(NCc2cccc(OCc3ccc(Cl)cc3Cl)c2)cc1 was read as ROC1-CUL1 inh 39*.
Cc1ccc(C2C(C)C(N3CCC(C(=O)Nc4cccc(F)c4)CC3)NS2(=O)=O)cc1C (configuration not stated) was read as ROC1-CUL1 inh 1.
`CCOC(=O)C1(Cc2ccc(F)cc2)CCCN(C(=O)c2ccncc2)C1` (configuration not stated) gave ROC1-CUL1 inh 2.
For CC(=O)Nc1ccc2occc2c1 the results were ROC1-CUL1 inh -12.
CN=C1CC=C(Br)C=C(C(=O)/C=C/c2ccc3c(c2)OCO3)C1=O was read as ROC1-CUL1 inh -1.
O=C1C(=O)N(c2ccccn2)C(c2ccccc2Cl)C1C(=O)c1ccccc1 (configuration not stated) was read as ROC1-CUL1 inh 29*.
Screening CC(=O)Oc1cc(C(=O)Nc2ccc(Oc3ccccc3)cc2)cc(OC(C)=O)c1OC(C)=O returned ROC1-CUL1 inh 38*.
Screening CCOc1cc(Br)c(Br)c(/C=C2\SC(=S)N(CC(=O)O)C2=O)c1O returned ROC1-CUL1 inh 28*.
For Cc1cc(/C=C2\C(=O)NC(=S)N(C)C2=O)c(C)n1-c1ccc(C(=O)O)cc1 the results were ROC1-CUL1 inh 3.
Screening Cc1ccc(N2C(=O)NC(=O)/C(=C\c3cccs3)C2=O)cc1C returned ROC1-CUL1 inh -8.
For C=CCNS(=O)(=O)c1cc(C)ccc1OC the results were ROC1-CUL1 inh 0.
Screening CC(C)(C)C1(C)OC(=O)C(=Cc2ccc3c(c2)OCO3)C(=O)O1 (configuration not stated) returned ROC1-CUL1 inh 3.
For C=CCc1cc(/C=c2/sc3n(c2=O)C(c2cccs2)C(C(=O)OCC)=C(C)N=3)cc(OCC)c1O (configuration not stated) the results were ROC1-CUL1 inh 1.
Cc1ccc(NC(=O)CN2C(=O)S/C(=C\c3ccccn3)C2=O)cc1C was read as ROC1-CUL1 inh 0.
For COc1ccc(/C=C2/C(=O)NN(c3ccc(Br)cc3)C2=O)cc1 the results were ROC1-CUL1 inh 7.
`CO/C=C\C=C/c1nnn(-c2ccc(Cl)cc2)n1` gave ROC1-CUL1 inh 38*.
Screening O=C(CC1(O)C(=O)N(Cc2ccc(Cl)cc2)c2ccccc21)c1ccc2ccccc2c1 (configuration not stated) returned ROC1-CUL1 inh 0.
For Cc1ccc(C(=O)c2coc3ccc(O)c(Cl)c23)cc1 the results were ROC1-CUL1 inh 0.
For Cc1cccc(NC(=O)c2sc3nc(-c4cc5ccc(O)cc5oc4=O)[nH]c(=O)c3c2C)c1 the results were ROC1-CUL1 inh 63*.
`Cc1ccccc1CNc1cccc(C(=O)O)c1C` gave ROC1-CUL1 inh 1.
Cc1ccc(/C=C/C(=O)Nc2ccc(C)c(Cl)c2)o1 was read as ROC1-CUL1 inh 66*.
Cc1ccc(NC(=O)COC(=O)c2ccccn2)cc1C was read as ROC1-CUL1 inh 6.
`COc1ccc2c(=O)c(Br)cccc2c1OC` gave ROC1-CUL1 inh 3.
Screening COc1cccc(CNc2ccc(N3CCOCC3)cc2)c1OC returned ROC1-CUL1 inh 11.
For CC1=C(C#N)c2nc(N)c(C#N)c(C)c2/C1=C\c1ccc(F)cc1 the results were ROC1-CUL1 inh -5.
For CCSc1nnc(NC(=O)/C=C/c2ccco2)s1 the results were ROC1-CUL1 inh 1.
`Cc1ccc(/C=C\c2ccc3ccccc3c2)cc1` gave ROC1-CUL1 inh -6.
O=C1C(=Cc2ccc(N3CCCCCC3)o2)C(=O)c2ccccc21 was read as ROC1-CUL1 inh 4.
`COc1cc(/C=C2\C(=O)NN(c3ccccc3)C2=O)cc(Cl)c1OCCOc1ccc(Cl)c(C)c1` gave ROC1-CUL1 inh 12.
Cc1cccc2c1OC(=O)C(C(c1ccc(N(C)C)cc1)C1C(=O)Oc3c(C)cccc3C1=O)C2=O (configuration not stated) was read as ROC1-CUL1 inh 92*.
For O=C1C=Cc2ccc(N3CCOCC3)c3cccc1c23 the results were ROC1-CUL1 inh -6.
